In PubChem BioAssay (NCATS):
Records with an inconclusive call do not appear. Active and inactive are the calls of the source. Calls follow the shape of the dose curve; as a rule, active = well fitted curve in the direction sought with a large enough effect; inconclusive = small, poorly fitted or top-dose-only effect, or another doubt; inactive = no such curve, though single readings can be large; an effect the other way counts as inactive or inconclusive.

Experiments:
CRL-7250 = normal cell line; experiment: Cytotoxic Profiling of Annotated Libraries Using Quantitative High-Throughput Screening (AID 1296008); details: Five cell lines viability, CellTiter-Glo ATP luminescence, 48-72 h; max response: stronger effect = lower value; also: nearly all actives have a fitted effect of over 60% in size; as to max response: % is scaled to controls: 0 for no effect and ±100 for the full control effect
Procedure, shortened: (§1)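 Compounds were pin-transferred onto cells and incubated 48 or 72 hr at 37 degree Celsius, 95% humidity. CellTiter-Glo was added, plates sat 10 min at room temperature, then ATP-coupled luminescence was imaged as the viability read-out.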

HEK293 = experiment: as above; details: Five cell lines viability, CellTiter-Glo ATP luminescence, 48-72 h; max response: stronger effect = lower value
Procedure, shortened: as §1

HaCat [1] = experiment: as above; details: Five cell lines viability, CellTiter-Glo ATP luminescence, 48-72 h; max response: stronger effect = lower value
Procedure, shortened: as §1

KB-3-1 = experiment: as above; details: Five cell lines viability, CellTiter-Glo ATP luminescence, 48-72 h; max response: stronger effect = lower value
Procedure, shortened: as §1

NIH3T3 [2] = experiment: as above; details: Five cell lines viability, CellTiter-Glo ATP luminescence, 48-72 h; max response: stronger effect = lower value
Procedure, shortened: as §1

C33A = experiment: Primary qHTS to identify gynecologic anti-cancer compounds using libraries of approved drugs and bioactive compounds (AID 1345084); details: Gynecologic cancer cell panel viability, ATPlite luminescence, 48 h; series mostly up to 57.5 µM; also: % is scaled to controls: 0 for no effect and ±100 for the full control effect; nearly all actives have a fitted effect of over 55% in size
Procedure, shortened: (§2)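 Five-point cytotoxicity, 48 h drug exposure at 37 C, 5% CO2, on cells seeded 16 h beforehand. ATP content read by ATPlite luminescence.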

CASKI = experiment: as above; details: Gynecologic cancer cell panel viability, ATPlite luminescence, 48 h; series mostly up to 57.5 µM
Procedure, shortened: as §2

Es-2 = experiment: as above; details: Gynecologic cancer cell panel viability, ATPlite luminescence, 48 h; series mostly up to 57.5 µM
Procedure, shortened: as §2

HeLa = experiment: as above; details: Gynecologic cancer cell panel viability, ATPlite luminescence, 48 h; series mostly up to 57.5 µM
Procedure, shortened: as §2

Hek293T = experiment: as above; details: Gynecologic cancer cell panel viability, ATPlite luminescence, 48 h, control line for the selectivity index; series mostly up to 57.5 µM
Procedure, shortened: as §2

JEG-3 = experiment: as above; details: Gynecologic cancer cell panel viability, ATPlite luminescence, 48 h; series mostly up to 57.5 µM
Procedure, shortened: as §2

OV90 = experiment: as above; details: Gynecologic cancer cell panel viability, ATPlite luminescence, 48 h; series mostly up to 57.5 µM
Procedure, shortened: as §2

PA-1 = experiment: as above; details: Gynecologic cancer cell panel viability, ATPlite luminescence, 48 h; series mostly up to 57.5 µM
Procedure, shortened: as §2

NIH3T3 [3] = experiment: qHTS assay to identify novel small-molecules to repurpose for Merkel cell carcinoma treatment (AID 1296009); details: MCC and control cell lines, CellTiter-Glo viability, 72 h; at 44.8 µM (top of the series) unless noted; also: nearly all actives have a fitted effect of over 60% in size
Procedure, shortened: (§3)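 qHTS format: cells treated with library compounds in DMSO across 8 (NPC) or 11 (MIPE) concentrations. Readout after 72 hr at 37 degree celsius was CellTiter-Glo luminescence.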

CAOV3 = experiment: Primary qHTS to identify gynecologic anti-cancer compounds using libraries of approved drugs and bioactive compounds (AID 1345084); details: Gynecologic cancer cell panel viability, ATPlite luminescence, 48 h; series mostly up to 57.5 µM; also: % is scaled to controls: 0 for no effect and ±100 for the full control effect; nearly all actives have a fitted effect of over 55% in size
Procedure, shortened: as §2

HACAT [4] = experiment: qHTS assay to identify novel small-molecules to repurpose for Merkel cell carcinoma treatment (AID 1296009); details: MCC and control cell lines, CellTiter-Glo viability, 72 h; at 44.8 µM (top of the series) unless noted; also: nearly all actives have a fitted effect of over 60% in size
Procedure, shortened: as §3

Nc1nc(COC(=O)c2ccc([N+](=O)[O-])cc2)nc(Nc2ccccc2)n1
inactive: max response (CRL-7250) -7.38% | max response (HEK293) -16.5% | max response (HaCat [1]) -9.19% | max response (KB-3-1) -4.58% | outcome (NIH3T3 [2]) | Potency (C33A) | outcome (CASKI) | Potency (Es-2) | Potency (HeLa) | Potency (Hek293T) | Potency (JEG-3) | Potency (OV90) | Potency (PA-1)

Cc1nnc(-c2ccc3occ(-c4ccc(S(C)=O)cc4)c3c2)o1 (stereo not given)
inactive: outcome (CRL-7250) | max response (HEK293) -3.27% | max response (HaCat [1]) -2.4% | outcome (KB-3-1) | outcome (NIH3T3 [2]) | outcome (NIH3T3 [3]) | outcome (CASKI) | Potency (HeLa) | Potency (Hek293T) | Potency (JEG-3)

CC(NC(=O)CC(=O)O)C(=O)Nc1ccccc1C(N)=O (stereo not given)
inactive: max response (CRL-7250) -2.72% | max response (HEK293) 2.48% | max response (HaCat [1]) -2.92% | max response (KB-3-1) 3.19% | outcome (NIH3T3 [2]) | outcome (NIH3T3 [3]) | Potency (C33A) | Potency (CAOV3) | Potency (Es-2) | Potency (HeLa) | Potency (Hek293T) | Potency (JEG-3) | Potency (OV90) | Potency (PA-1)

COc1cccc(OC)c1-c1nc(C(=O)N[C@@H](CC(C)C)C(=O)O)cn1-c1ccnc2cc(Cl)ccc12
inactive: outcome (CRL-7250) | max response (HEK293) -12.4% | max response (HaCat [1]) 3.78% | outcome (KB-3-1) | outcome (NIH3T3 [2]) | Potency (C33A) | Potency (CAOV3) | outcome (CASKI) | Potency (Es-2) | Potency (HeLa) | Potency (Hek293T) | Potency (JEG-3) | Potency (OV90) | Potency (PA-1)

CCOC(=O)c1ccc(NC2CCCCC2)c(N)c1
inactive: outcome (CRL-7250) | max response (HEK293) -10.7% | max response (HaCat [1]) -10.7% | max response (KB-3-1) -6.34% | outcome (NIH3T3 [2]) | Potency (C33A) | Potency (CAOV3) | outcome (CASKI) | Potency (Es-2) | Potency (HeLa) | Potency (Hek293T) | Potency (JEG-3) | Potency (OV90) | Potency (PA-1)

C=CC(C)(CCC=C(C)C)O[C@@H]1O[C@H](CO)[C@@H](O)[C@H](O)[C@H]1O (stereo not given in full)
inactive: max response (CRL-7250) -23.7% | max response (HEK293) -6.28% | max response (HaCat [1]) -2.03% | max response (KB-3-1) 6.36% | outcome (NIH3T3 [2]) | outcome (NIH3T3 [3]) | Potency (C33A) | outcome (CASKI) | Potency (Es-2) | Potency (HeLa) | Potency (Hek293T) | Potency (JEG-3) | Potency (OV90) | Potency (PA-1)

CC(=O)Nc1cccc2c1c(Sc1ccc(Cl)cc1)c(C)n2CC(=O)O
inactive: max response (CRL-7250) -5.82% | max response (HEK293) 1.56% | max response (HaCat [1]) -2.39% | max response (KB-3-1) -3.16% | outcome (NIH3T3 [2]) | outcome (NIH3T3 [3]) | Potency (Es-2) | Potency (JEG-3)

CC/C=C\CC1C(CC(=O)O)CCC1OC1OC(CO)C(O)C(O)C1O (stereo not given)
inactive: outcome (CRL-7250) | outcome (HaCat [1]) | max response (KB-3-1) 8.15% | outcome (NIH3T3 [2]) | outcome (HACAT [4]) | outcome (NIH3T3 [3]) | Potency (C33A) | Potency (CAOV3) | outcome (CASKI) | Potency (Es-2) | Potency (HeLa) | Potency (Hek293T) | Potency (JEG-3) | Potency (OV90) | Potency (PA-1)

C/C=C(\C)C(=O)OC[C@H]1O[C@H](O[C@H]2O[C@H](CO)[C@@H](O)[C@H](O)[C@H]2O[C@@H]2O[C@H](CO)[C@@H](O)[C@H](O)[C@H]2O)[C@H](O[C@@H]2O[C@H](CO)[C@@H](O)[C@H](O)[C@H]2O)[C@@H](O)[C@@H]1O
inactive: max response (CRL-7250) 0.965% | outcome (HaCat [1]) | outcome (KB-3-1) | outcome (NIH3T3 [2]) | outcome (HACAT [4]) inactive [at 17.4 µM] | outcome (NIH3T3 [3]) inactive [at 17.4 µM] | Potency (C33A) | Potency (CAOV3) | outcome (CASKI) | Potency (Es-2) | Potency (HeLa) | Potency (Hek293T) | Potency (JEG-3) | Potency (OV90) | Potency (PA-1)

CC1OC(OC2C(OC(=O)[C@]34CCC(C)(C)C[C@H]3C3=CCC5[C@@]6(C)CC[C@H](OC7OC(C(=O)O)C(O)C(O)C7O)C(C)(C)C6CC[C@@]5(C)[C@]3(C)CC4O)OC(CO)C2O)C(O)C(O)C1OC1OCC(O)C(O)C1O (stereo not given in full)
inactive: max response (CRL-7250) 0.472% | outcome (HaCat [1]) | max response (KB-3-1) 8.03% | max response (NIH3T3 [2]) -0.0675% | outcome (HACAT [4]) inactive [at 9.27 µM] | activity change, negative = cytotoxicity (C33A) 6.97% [at 11.6 µM] | activity change, negative = cytotoxicity (CAOV3) 0.294% [at 11.6 µM] | activity change, negative = cytotoxicity (CASKI) 7.85% [at 11.6 µM] | activity change, negative = cytotoxicity (Es-2) -0.633% [at 11.6 µM] | activity change, negative = cytotoxicity (HeLa) 8.57% [at 11.6 µM] | activity change, negative = cytotoxicity (Hek293T) 3.77% [at 11.6 µM] | activity change, negative = cytotoxicity (JEG-3) 3.79% [at 11.6 µM] | activity change, negative = cytotoxicity (OV90) -5.89% [at 11.6 µM] | activity change, negative = cytotoxicity (PA-1) 30.3% [at 11.6 µM]

CC1=C2C(=O)C=C(CO[C@@H]3O[C@H](CO)[C@@H](O)[C@H](O)[C@H]3O)[C@@H]2[C@H]2OC(=O)[C@H](C)[C@@H]2[C@@H](O)C1
inactive: outcome (CRL-7250) | max response (HaCat [1]) 0.75% | max response (KB-3-1) 2.15% | outcome (NIH3T3 [2]) | outcome (NIH3T3 [3]) inactive [at 17.4 µM] | Potency (C33A) | Potency (CAOV3) | outcome (CASKI) | Potency (Es-2) | Potency (HeLa) | Potency (Hek293T) | Potency (JEG-3) | Potency (OV90) | Potency (PA-1)

C=C1CC[C@@]2(OC1)O[C@H]1CC3[C@@H]4CC=C5C[C@@H](O)C[C@@H](O[C@@H]6OC[C@H](O)[C@H](O)[C@H]6O[C@@H]6O[C@@H](C)[C@H](O)[C@@H](O)[C@H]6O)[C@]5(C)C4CC[C@]3(C)[C@H]1[C@@H]2C (stereo not given in full)
inactive: outcome (CRL-7250) | outcome (HaCat [1]) | outcome (KB-3-1) | outcome (NIH3T3 [2]) | outcome (HACAT [4]) inactive [at 17.4 µM] | outcome (NIH3T3 [3]) inactive [at 17.4 µM] | Potency (C33A) | Potency (CAOV3) | outcome (CASKI) | Potency (Es-2) | Potency (HeLa) | Potency (Hek293T) | Potency (JEG-3) | Potency (OV90) | Potency (PA-1)
